High-throughput results from PubChem BioAssay.
IL-1B inflam inh = blocks inflammasome-driven IL-1 beta release | activity change, % at 57.5 µM | AID 743279 | THP-1 LPS/ATP IL-1B secretion, AlphaLISA, 16 h; stronger effect = lower value | actives 4.7% (n = 360,000); in the data active means activity change below about -50%; inconclusive means mostly about -30% to -49%
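THP-1 cells pretreated 1 hr with compounds (up to 57.5 uM final), then stimulated with LPS (250 ng/mL final) plus ATP (1.25 mM final); secreted IL-1B measured by AlphaLISA after 16 hr, decreased signal indicating inhibition.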
DT40 TDP1 no CPT = qHTS for Inhibitors of human tyrosyl-DNA phosphodiesterase 1 (TDP1): qHTS in cells in absence of CPT; DT40 Tdp1-/- hTDP1 cells, no CPT, ATP luminescence, 48 h; Potency, µM (highest dose often 46.2 µM), hits mostly inhibitors; actives 15% (n = 420,000); further: nearly all actives have a fitted effect of over 55% in size
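Seeded 400 DT40-hTDP1 cells/well (vehicle DMSO, no 20 nM CPT); pinned compounds; ≥48 hr at 37 °C; CellTiter-Glo luminescence as viability measure.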
HT1080 IDH1KD tx = kills HT-1080 cells with IDH1 knockdown | actives 2% (n = 360,000) | Potency, µM (top dose mostly 46.1 µM), usual class: cytotoxic | AID 686971 | HT-1080 IDH1 knockdown viability, ATP luminescence, 48 h
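HT-1080-IDH1KD cells (IDH1 knocked down), 750/well in RPMI with 5% FBS, treated with compound 48 h at 37 degrees C. Viability by CellTiter-Glo luminescence, normalised to DMSO and no-cell wells; concentration-response curves classed.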
ALOX12 inh = blocks human arachidonate 12S-lipoxygenase; purified 12hLO, xylenol orange hydroperoxide absorbance; actives 1.1% (n = 580,000); P18054; Potency, µM (series often up to 108 µM), usual class: inhibitors
Target sequence (P18054 whole entry, looked up): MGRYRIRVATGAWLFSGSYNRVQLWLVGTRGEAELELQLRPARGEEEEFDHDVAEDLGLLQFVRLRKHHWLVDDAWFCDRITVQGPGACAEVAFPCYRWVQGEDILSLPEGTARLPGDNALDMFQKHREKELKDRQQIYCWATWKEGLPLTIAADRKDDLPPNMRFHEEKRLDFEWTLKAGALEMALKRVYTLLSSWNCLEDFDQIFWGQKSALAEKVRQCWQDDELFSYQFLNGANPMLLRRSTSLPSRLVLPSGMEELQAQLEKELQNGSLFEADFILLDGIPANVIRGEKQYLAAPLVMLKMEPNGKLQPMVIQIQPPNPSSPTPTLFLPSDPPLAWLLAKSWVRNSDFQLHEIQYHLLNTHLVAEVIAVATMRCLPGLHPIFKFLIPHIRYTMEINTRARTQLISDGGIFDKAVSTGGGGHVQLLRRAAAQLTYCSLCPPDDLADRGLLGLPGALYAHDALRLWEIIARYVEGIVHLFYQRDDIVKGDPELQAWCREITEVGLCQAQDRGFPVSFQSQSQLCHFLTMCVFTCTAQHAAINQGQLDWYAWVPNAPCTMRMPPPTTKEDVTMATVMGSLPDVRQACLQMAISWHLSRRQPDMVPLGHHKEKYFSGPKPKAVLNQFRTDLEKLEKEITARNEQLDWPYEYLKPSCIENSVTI
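Hydroperoxide product was detected by ferrous iron/xylenol orange as the 573 to 405 nm absorbance ratio. Arachidonic acid at 40 uM (final) was turned over for 30 min at room temperature by 150 nM human 12hLO, pH 7.0 Hepes buffer, after 15 min compound preincubation.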
HT1080-NT tox = kills 2HG-producing HT-1080-NT fibrosarcoma cells; Potency, µM (series often up to 46.1 µM), actives largely listed as cytotoxic; actives 1.6% (n = 360,000); HT-1080-NT fibrosarcoma viability, CellTiter-Glo ATP luminescence, 48 h; AID 686970;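 further: NT is the 2HG producing partner of a matched IDH1 knockdown line; nearly all actives have a fitted effect of over 55% in size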
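HT-1080-NT fibrosarcoma cells (2HG-overproducing), 750 cells/well in RPMI with 5% FBS, dosed after 2 h and incubated 48 h at 37C. CellTiter-Glo luminescence normalized to DMSO and no-cell wells; concentration-response curves fitted and classed.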
TDP1 cell CPT = DT40-hTDP1 cell growth loss with CPT; actives 12% (n = 420,000); AID 686979; chicken DT40 Tdp1-/-;hTDP1 cells + 20 nM CPT, ATP luminescence, 48 h; Potency, µM (top dose mostly 46.2 µM), usual class: inhibitors; further: nearly all actives have a fitted effect of over 55% in size
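Chicken DT40 Tdp1-/- cells stably complemented with human TDP1 were seeded at 400 cells/well in medium containing 20 nM camptothecin, exposed to pin-transferred compounds, and grown at 37 °C for at least 48 hr. Viability was read as ATP luminescence.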
Hits are given with their value; i = inactive; ? = inconclusive; nt = no result given; [ ] = another dose, or the depositor's remark. Only a selection was taken, and hits are over-represented in it overall. Unless noted, the call rests on the fitted dose curve; in most records, active means well fitted curve in the direction sought with a large enough effect; inconclusive means small, poorly fitted or top-dose-only effect, or another doubt; inactive means no such curve, though single readings can be large; an effect the other way counts as inactive or inconclusive.

SMILES | IL-1B inflam inh | DT40 TDP1 no CPT | HT1080 IDH1KD tx | ALOX12 inh | HT1080-NT tox | TDP1 cell CPT
NNC(=S)Nc1ccc(Br)cc1 | nt | nt | nt | 7.1µM | nt | nt
Cc1ccc(N(CC(=O)NCCSCc2ccco2)S(=O)(=O)c2ccc(F)cc2)cc1 | i | 23µM | i | i | i | 26µM
CCOC(=O)C(C)NC(=O)c1c(C)oc2ncn(CC(C)C)c(=O)c12 (stereo unspecified) | nt | 23µM | nt | ? | nt | ?
Cc1[nH]c(C)c(S(=O)(=O)N2CCN(c3cccc(Cl)c3)CC2)c1C(=O)N1CCCCC1 | i | 20.6µM | i | ? | i | 20.6µM
CN1C(=O)Cc2cc(S(=O)(=O)CCC(=O)Nc3ccc(Cl)c(C(F)(F)F)c3)ccc21 | nt | ? | nt | i | nt | 23.1µM
COc1ccc(COc2cc(-c3cccc(OC)c3)nc3ccc(NC(C)=O)cc23)cc1 | i | i | i | i | i | i
Cc1cc(C)n(CCNC(=O)[C@H]2O[C@@H](n3ccc(N)nc3=O)[C@H](O)[C@@H]2O)n1 | i | i | i | 50µM | i | i
CCC(=O)N1CCc2cc(S(=O)(=O)CCC(=O)Nc3ccc(Cl)c(C(F)(F)F)c3)ccc21 | nt | 8.2µM | nt | i | nt | 16.4µM
Cc1cc(N2CCCC2=O)cc(C)c1S(=O)(=O)NCCOc1ccccc1 | ? | ? | i[9.24 µM] | i | ? | 8.2µM
Cc1ccc(C)c(Cn2nc(-c3cc(C)ccc3C)ccc2=O)c1 | ? | 20.6µM | 18.4µM | ? | ? | ?
Cc1cc(NS(=O)(=O)c2ccc(NC(=S)NCc3ccccc3)cc2)no1 | i | i | i | 44.7µM | i | i
O=C1NC[C@H](Cc2ccc(O)cc2)N(C[C@@H]2CCCN2C[C@H](Cc2ccc(O)cc2)N2C[C@H](Cc3ccccc3)N(CC3CCCCCC3)C(=O)C2=O)C1=O | i | ? | i | ? | i | ?
CCOc1ccc(-c2nc3cc(NC(=O)c4ccccc4OC)ccc3o2)cc1 | nt | nt | nt | i | nt | nt
CCN(CC)C(=O)c1cc2c(s1)CCC(C(=O)Nc1ccc(OC)c(F)c1)C2 (stereo unspecified) | nt | nt | nt | i | nt | nt
CC(Sc1nnnn1-c1ccccc1)C(=O)Nc1ccc(N2CCN(C)CC2)cc1 (stereo unspecified) | i | 10µM | i | i | i | 13µM
Cc1cc2nnn(-c3nnc(-c4ccccc4)c4ccccc34)c2cc1C | i | ? | i | i | i | 26µM
Cc1cccc(N2CCN(c3ccc4cc(S(=O)(=O)N5CCCCC5)ccc4n3)CC2C)c1 (stereo unspecified) | i | 16µM | i | i | i | 12µM
Cn1c(-c2ccc([N+](=O)[O-])cc2)nc2ccccc21 | i | i | i | i | i | i
CCc1ccc2c(c1)C1(C(=O)N2)N2CCCC2C(C(=O)c2ccc3ccccc3c2)C12C(=O)Nc1ccccc12 (stereo unspecified) | -99.3 | ? | 20.6µM | i | 18.4µM | ?
Cc1ncc2c(c1CNC(=O)c1ccccc1-c1ncc[nH]1)CCNC2 | nt | nt | nt | i | nt | nt
Cc1nnc(SCc2ccccc2Cl)c2cc3occc3n12 | nt | 16µM | nt | i | nt | ?
COc1ccc(-c2noc([C@@H]3O[C@H](CO)[C@H](O)[C@H](O)[C@H]3O)n2)cc1OC | i | i | i | i | i | i
O=c1[nH]nc(-c2ccc(N3CCOCC3)c([N+](=O)[O-])c2)c2ccccc12 | nt | nt | nt | i | nt | nt
O=C(Cn1ccn2nc(-c3ccccc3)c(CO)c2c1=O)N1CCc2ccccc21 | nt | nt | nt | i | nt | nt
CCOc1ccc2c(n1)CCN(C(=O)Cc1cccc(C)c1)C2 | nt | nt | nt | i | nt | nt
SMILES | IL-1B inflam inh | DT40 TDP1 no CPT | HT1080 IDH1KD tx | ALOX12 inh | HT1080-NT tox | TDP1 cell CPT
CC(=O)OC1=CSc2cccc3cccc1c23 | nt | nt | nt | 40µM | nt | nt
COc1cc(-c2noc(-c3ccc(N4CCOCC4)c([N+](=O)[O-])c3)n2)cc(OC)c1OC | nt | 5.2µM | nt | i | nt | ?
COc1cc(Nc2nc3ccccc3nc2NS(=O)(=O)c2cccc(C)c2)cc(OC)c1 | nt | nt | nt | i | nt | nt
O=C(Nc1cccc(NC(=O)c2cccs2)c1)c1ccc2c(c1)OCO2 | -77 | 12µM | i | i | i | ?
O=C(CSc1ncnc2nc[nH]c12)NCc1ccc(Cl)cc1 | nt | nt | nt | i | nt | nt
CN(C)c1ccc(C=NC23CC4CC(CC(C4)C2)C3)cc1 | nt | nt | nt | i | nt | nt
CCc1ccccc1CC1CN(Cc2ccccc2)Cc2ccccc2N1c1ccc(OC)cc1 (stereo unspecified) | i | 11.6µM | i | i | i | ?
CCc1cc2c(=O)c(-c3ccc4c(c3)OCCO4)coc2cc1OS(C)(=O)=O | -87 | ? | ? | i | i | i
CCCNC(=O)c1cccc(NC(=O)c2ccc(F)cc2)c1 | nt | nt | nt | i | nt | nt
Cc1cccc(Oc2ncc(-c3ccc(Cl)cc3)cn2)c1C | i | 20.6µM | i | i | i | ?
c1ccc(Nc2nc(-c3ccccc3)c(-c3ccccc3)s2)cc1 | nt | ? | ? | nt | i | 28µM
O=C(O)c1ccc(Nc2nc(-c3ccc(Cl)cc3)cs2)cc1O | nt | nt | nt | 10µM | nt | nt
CN(Cc1cccs1)C(=O)c1cc2ccccc2oc1=O | nt | nt | nt | i | nt | nt
COc1ccc(N(CC(=O)Nc2ccccc2C(=O)N2CCCCCC2)S(C)(=O)=O)c(OC)c1 | nt | nt | nt | i | nt | nt
O=C(c1ccncc1)c1ccc(NC(=O)c2cccs2)cc1 | i | i | i | i | i | i
CCCN(CCC)C(=O)CSc1nc2sc3c(c2c(=O)n1-c1ccccc1)CCN(C(C)=O)C3 | nt | i | nt | i | nt | ?
Cc1cc(C)c2nc(N3CCC(C(=O)NCCCN4CCCCC4)CC3)sc2c1 | i | ? | 18µM | i | 23µM | ?
CC(=O)Nc1ccc(NC(=O)COc2cc(O)c3c(=O)cc(-c4ccccc4)oc3c2)cc1 | nt | nt | nt | i | nt | nt
CCOC(=O)c1cccc(NC(=O)CCS(=O)(=O)c2ccc3c(c2)CCN3C(=O)CC)c1 | nt | i | nt | ? | nt | ?
Clc1ccc(C2C=C(c3ccccc3)Nc3nnnn32)c(Cl)c1 (stereo unspecified) | nt | nt | nt | 17.8µM | nt | nt
COC(=O)c1ccc(C23CC4(C2)[C@H](CN(Cc2ccc(C(F)(F)F)cc2)[C@@H]4c2ccccc2)C3c2ccccc2)cc1 (stereo partly specified) | i | 4.11µM | i | nt | i | 7.31µM
NS(=O)(=O)c1ccc(NC(=O)C2CCn3c(C(=O)c4ccccc4)ccc32)cc1 (stereo unspecified) | nt | nt | nt | i | nt | nt
CCC1Oc2ccc(C)cc2N(CC(=O)NCc2cccc(OC)c2)C1=O (stereo unspecified) | i | 10µM | i | i | i | ?
COC(=O)c1c(SCC(=O)Nc2ccccc2C(F)(F)F)[nH]c2ccc(Cl)cc2c1=O | nt | 29.1µM | nt | ? | nt | 20.6µM
CC(OC(=O)c1cccs1)C(=O)Nc1nc(-c2ccccc2)cs1 (stereo unspecified) | i | ? | i | i | i | ?
